From PubChem
Shown are actives, neighbours in structure and some others; about 4.8% of the full set was active somewhere.
D3 ag = D3 dopamine receptor (human) agonism; AID 652048; P35462; D3R DiscoveRx beta-arrestin cells, luminescence, 90 min; hit rate 0.58% among 410,000; max activation, %; in the data active means max activation above about 30%; further: 0% is about no effect
Target sequence (P35462 whole entry, looked up): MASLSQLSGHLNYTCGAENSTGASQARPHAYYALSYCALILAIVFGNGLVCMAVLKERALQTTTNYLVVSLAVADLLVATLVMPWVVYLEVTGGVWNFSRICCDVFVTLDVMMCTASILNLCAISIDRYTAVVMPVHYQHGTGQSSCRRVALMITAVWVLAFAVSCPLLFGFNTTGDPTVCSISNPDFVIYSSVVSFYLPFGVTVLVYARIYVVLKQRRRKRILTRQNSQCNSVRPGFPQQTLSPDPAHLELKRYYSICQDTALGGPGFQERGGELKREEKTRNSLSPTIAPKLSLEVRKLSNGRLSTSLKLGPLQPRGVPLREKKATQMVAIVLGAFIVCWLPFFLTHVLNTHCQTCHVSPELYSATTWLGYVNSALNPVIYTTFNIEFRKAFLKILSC
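Cells at 1500/well, incubated overnight, then treated with pinned compounds (dopamine as control) for 90 min at 37 degrees C. DiscoveRx reagent added for 30 - 60 minutes at room temperature; luminescence read.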
D3 antag = antagonists of human D3 dopamine receptor. hit rate 2.5% among 360,000. P35462. AID 652054. max response, negative = inhibition, %. D3R cells, DiscoveRx beta-arrestin luminescence, antagonist mode; stronger effect = lower value; in the data active means max response below about -50%; inconclusive means no clear call, values can overlap the other calls; further: on the % scale 0 is the no-effect control and ±100 the full control effect
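Cells expressing the human receptor were seeded at 1500 cells/well, incubated overnight at 37 degrees C in 5% CO2, then exposed to library compounds with dopamine controls for 90 minutes at 37 degrees C before luminescent detection.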
TGFb inhibitor = TGF-b pathway inhibition; HepG2 CAGA-GFP TGF-b/SMAD3 reporter, GFP fluorescence, 18 h; TGF-beta stimulated, 500 pg/mL final; Potency, µM (top dose mostly 46.1 µM), for the others: at the highest dose activity, negative = inhibition, most hits filed as inhibitors; hit rate 1.2% among 410,000; AID 588855; further: potency means the concentration at half of the fitted maximal effect; on the % scale 0 is the no-effect control and ±100 the full control effect; nearly all actives have a fitted effect of over 65% in size
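Inhibition of TGF-beta-driven CAGA-GFP reporter expression in HEPG2 cells is measured by cellular GFP fluorescence after 18 h stimulation with 500 pg/mL recombinant TGF-beta in 1% FBS medium at 37 degrees C.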
ATXN2 expr inh = inhibitors of ATXN2 expression. HEK-293 ATXN2-luciferase reporter, luminescence, 24 h. Potency, µM (top dose mostly 57 µM), for inactives: at the highest dose activity change, negative = inhibition, most hits filed as inhibitors. hit rate 0.72% among 360,000; further: potency means the concentration at half of the fitted maximal effect; on the % scale 0 is the no-effect control and ±100 the full control effect; nearly all actives have a fitted effect of over 55% in size
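qHTS (up to 57 uM final) was run with 24 h compound exposure of reporter cells at 37 °C. Each well was multiplexed: SteadyGlo luminescence measured ATXN2-luciferase expression after a fluorogenic Gly-Phe-AFC viability readout (25 uM final).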
HepG2 viability = kills HepG2 cells in TGF-b inhibitor counter-screen | HepG2 CAGA-GFP viability, ATP luminescence, 18 h | Potency, µM (highest dose often 46.1 µM), without a hit: at the top dose activity change, negative = cytotoxicity, usual class: cytotoxic | hit rate 0.76% among 410,000; further: potency means the concentration at half of the fitted maximal effect
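HepG2 CAGA-GFP cells (1000/well, DMEM with 1% FBS) received compound, then TGF-beta at 500 pg/mL final, and were incubated 18 hours at 37 degrees C. Viability was read by CellTiter-Glo luminescence. Media-only wells were set as complete cell-killing and DMSO as no toxicity.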
S2 tox = reduces viability in counter-screen for ATXN expression inhibitors | Potency, µM (highest dose often 56.7 µM), most hits filed as cytotoxic | hit rate 0.49% among 400,000 | S2 cells (HEK-293 line with an ATXN2-luciferase reporter) viability, CellTiter-Fluor protease fluorescence, 24 h | AID 651635; further: potency means the concentration at half of the fitted maximal effect; nearly all actives have a fitted effect of over 40% in size
An asterisk follows results filed as active; i = inactive; ? = inconclusive; · = no result shown. Unless noted, the call rests on the fitted dose curve; in most records, active means well fitted curve in the direction sought with a large enough effect; inconclusive means small, poorly fitted or top-dose-only effect, or another doubt; inactive means no such curve, though single readings can be large; an effect the other way counts as inactive or inconclusive.

SMILES | D3 ag | D3 antag | TGFb inhibitor | ATXN2 expr inh | HepG2 viability | S2 tox
CCc1cccc(C)c1NC(=S)N(CCN(C)C)C(C)c1ccco1 (stereo not given) | 5 | 17 | -7% | · | -5% | ?
CCCOc1ccc(CC2C(=O)Nc3ccc(Br)cc32)cc1 (stereo not given) | 3 | · | 11µM* | -24% | -95% | ?
N#Cc1c2c(c(NCc3cccnc3)n3c1nc1ccccc13)CCC2 | -1 | -53* | -7% | -23% | -2% | i
O=C1C(c2ccccc2)=[N+]([O-])c2ccccc21 | 12 | ? | ? | ? | 11µM* | ?
COc1cc(O)c(C(CCN2CCN(c3ccccc3)CC2)c2ccc(N(C)C)cc2)c(OC)c1 (stereo not given) | -67 | 0 | ? | 5% | -18% | ?
Cc1ccc(NC(=O)c2c(NC(=O)C(F)(F)F)sc3c2CCCCC3)cc1 | 6 | · | 1.1µM* | · | -60% | ·
Cc1cccc(C)c1NC(=O)c1ccc2nc(CCc3ccccc3)oc2c1 | -6 | · | ? | ? | -44% | ?
Cc1nn2c(=O)cc(COC(=O)c3ccc(NC(=O)c4cccs4)cc3)nc2s1 | 4 | · | -18% | · | -35% | ·
O=C(Nc1cccc2ccccc12)c1cnn2c1NC(=C1CC1)C=C2C(F)F | · | · | 1% | · | 4% | ·
CC(=O)NC(C)CCc1ccccc1 (stereo not given) | -6 | -24 | 5% | 5% | -17% | i
O=C(Nc1ccccc1Oc1cccnc1)C1CCCN(C/C=C/c2ccccc2)C1 (stereo not given) | -41 | -60* | -33% | -17% | -36% | i
Nc1nc2ncccc2cc1C(=O)NC1CCCCC1 | 77* | -20 | · | 8% | · | i
NC(=O)C1CCN(CC(=O)Nc2ccc3c(c2)OCCO3)CC1 | 4 | -28 | 0% | 6% | -5% | i
Cc1ccc2cc3cc(C(=O)NCCCN4CCCCCC4)oc3nc2c1 | -11 | -75* | 0% | 0% | -17% | i
Cn1c(SCC(=O)NCc2ccc(F)cc2)ncc(C(=O)Nc2ccccc2)c1=O | -2 | 8 | 4% | -38% | -8% | i
COc1ccc(/C=C/c2cnc3ccccc3n2)cc1OC | · | · | -4% | · | -35% | ·
CCOC(=O)C1=C(O)c2ccccc2C(=O)/C1=C\c1ccc(CC)cc1 | -39 | -70* | -6% | ? | -53% | ?
Cc1ccc(SCc2nc(-c3ccc(C(=O)Nc4cc(C)ccc4C)cc3)oc2C)cc1 | -14 | · | 10% | · | -1% | ·
O=C(Nc1ccccc1)c1ccc(CN2CCC(Cc3ccccc3)CC2)cc1 | -13 | -51* | 0% | -18% | 1% | i
O=C(Cn1cc(C(=O)c2ccncc2)c(=O)c2cc(F)ccc21)Nc1ccc(Cl)cc1 | -12 | · | ? | · | -14% | ·
COc1ccc(C(=O)Nc2nnc(SCc3cc(=O)n4cccc(C)c4n3)s2)cc1 | -13 | · | 4% | · | 4% | ·
CCOc1ccc(/C=C2\SC(=S)N(CCCC(=O)NCCCN3CCOCC3)C2=O)cc1 | 1 | -24 | ? | 8.9µM* | -15% | ?
O=[N+]([O-])c1c(Nc2ccccc2O)ccc2nonc12 | -7 | -25 | -20% | -16% | 2% | ?
COc1ccc(/C=C\c2onc(C)c2S(=O)(=O)N2CCC(C(=O)Nc3cccc(OC)c3)CC2)cc1 | -14 | · | ? | · | -30% | ·
O=C(C[C@@H]1C/C=C\C[C@@H](Cc2ccc(F)cc2)C(=O)OC[C@@H]2CCCN2C1=O)N[C@H](CO)Cc1ccccc1 | -5 | -1 | -64% | -9% | -20% | i
SMILES | D3 ag | D3 antag | TGFb inhibitor | ATXN2 expr inh | HepG2 viability | S2 tox
O=C(c1cccs1)N1CCCC(N2CCN(c3cccc(C(F)(F)F)c3)CC2)C1 (stereo not given) | -14 | ? | -15% | -6% | -21% | i
Cc1cc(NC(=O)c2ccccc2NS(=O)(=O)c2c(C)c(C)cc(C)c2C)no1 | 10 | 7 | ? | -2% | -21% | i
CCC1CCCCN1C/C=C/c1ccccc1[N+](=O)[O-] (stereo not given) | -27 | -55* | 3% | 0% | -10% | i
Cc1cccc(Nc2nc(N)c([N+](=O)[O-])c(N3CCC(C)CC3)n2)c1 | 24 | 14 | 14µM* | -6% | -74% | i
CS(=O)(=O)N(CC(=O)N1CCN(Cc2ccccc2)CC1)c1ccccc1F | -7 | -22 | -5% | -11% | 0% | i
COc1ccc(-n2nc3c(N4CCCC(C(=O)NCc5ccc(C)cc5)C4)nnc(C)c3c2C)cc1 (stereo not given) | 7 | · | -24% | ? | -46% | ·
Cc1ccc(-c2nnc(CSc3nnc(COc4cccc5ccccc45)n3-c3ccccc3)o2)cc1 | 12 | 10 | 13µM* | ? | 27% | ?
CCn1c(O)c(/C=N/N=C/c2ccccc2)c2ccc(C3=NNC(=O)CC3)cc21 | 7 | 21 | 46% | -17% | -4% | i
COc1ccc(C(CNC(=O)c2ccc(C)c(S(=O)(=O)N3CCOCC3)c2)N2CCCC2)cc1 (stereo not given) | -19 | -71* | -16% | -1% | -14% | i
CC(C)NC(=O)C1CCCN(S(=O)(=O)c2cccc3nonc23)C1 (stereo not given) | 0 | 9 | 6% | -5% | -18% | i
CC1=C(C(=O)Nc2cccc(C(F)(F)F)c2)C(c2ccccc2)n2ncnc2N1 (stereo not given) | 5 | · | -5% | -2% | -21% | i
CCOc1ccccc1NC(=O)N(Cc1ccc(F)cc1)C1CCN(CC)CC1 | -11 | · | · | · | -45% | ·
CCN(CC)C(=O)Cn1c(=O)n(Cc2ccc(C(=O)NCCc3ccc(OC)c(OC)c3)cc2)c(=O)c2ccccc21 | 1 | · | -7% | 11% | 2% | i
Cc1ccc(C(=O)O)cc1S(=O)(=O)N1CCOCC1 | 11 | -72* | -16% | -2% | -3% | i
CN(C)c1ccc(/C=C/c2ccnc3c(-c4ccccc4)cccc23)cc1 | · | · | 15% | · | -20% | ·
CC(=O)c1cccc(CN2CCN(Cc3ccc(C)cc3)C(CCO)C2)c1 (stereo not given) | -22 | -74* | -1% | 2% | -4% | i
CCOc1cc2[nH]c(=O)n(CCCCC(=O)N3CCN(c4ccc(OC)cc4)CC3)c(=O)c2cc1OCC | 1 | · | 14% | 3% | 5% | i
CCOC(=O)c1c(NC(=O)CC)sc(C(=O)N2CCCCC2)c1C | 2 | 6 | -11% | -11% | -21% | i
COc1ccc(NC(=O)c2cc(C3CCCCN3C(=O)C3CC3)on2)c(C)c1 (stereo not given) | -23 | -111* | 10% | -3% | -3% | i
CC(C)c1ccc(-n2c(-c3ccccc3)c[n+]3c2CCc2ccccc2-3)cc1 | 2 | -4 | ? | ? | -22% | ?
Cc1cccc(C)c1NC(=O)C(c1ccccc1OC(F)(F)F)N1CCN(C/C=C/c2ccccc2)CC1 (stereo not given) | -15 | -63* | ? | 0% | -25% | ?
C=CCNC1=C2C[C@@H](C)C[C@H](OC)[C@@H](O)[C@@H](C)C=C(C)[C@H](OC(N)=O)[C@@H](OC)C=CC=C(C)C(=O)NC(=CC1=O)C2=O | · | · | · | 1.1µM* | · | ·
O=C(C1=C[C@@H](c2ccc(Br)cc2)C[C@@H](OCc2ccc(CO)cc2)O1)N1CCN(Cc2ccc3c(c2)OCO3)CC1 | -13 | -63* | -27% | ? | -1% | ?
